Our source for the outcome and AC50 values is PubChem BioAssay (EPA / NIEHS).

Several values for one entry are separate records, joined by “and”; a condition that tells them apart may be missing. Equal entries are not always repeated. Records with an inconclusive call do not appear. Some structures have more than one record in an assay (separate samples or runs), and their calls can disagree. Activity calls are given as the source filed them. The calls were made as follows, unless noted: active = hit-call score of the fitted dose curve at least 0.9, where 1 is the maximum; inconclusive = response in the unintended direction; inactive = score below 0.9.

Assay [1] addresses Nuclear receptor subfamily 1 group I member 2 (Homo sapiens) (UniProt O75469). The assay can be described thus: NVS_NR_hPXR: NovaScreen (NVS) Nuclear Receptor Binding Assay for human Pregnane X Receptor (PXR) (AID 2283365).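 Also: a drop in FRET signal versus DMSO baseline means the compound binds.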 The essentials:
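Read-out: TR-FRET, human PXR, 2 h post-dosing, cell-free. Loss of signal vs DMSO taken as binding activity; 25 uM primary, concentration series secondary.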

The target of assay [2] is rat Androgen Receptor (AR), Ar (gene 24208) (UniProt P15207). In words: NVS_NR_rAR: NovaScreen (NVS) Nuclear Receptor Binding Assay for rat Androgen Receptor (AR) (AID 2283366). In short, it runs like this:
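Cell-free radioligand binding on extracts of prostate from testosterone-pretreated rats, read by filter-based scintillation counting 18 h after dosing. Loss of bound signal fitted positively versus DMSO; primary screen in duplicate at 25 uM, actives followed up in concentration series.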

Assay [3] relates to guinea pig Dopamine Transporter (DAT), gene 100714898. In words: NVS_TR_gDAT: NovaScreen (NVS) Transporter Assay for guinea pig Dopamine Transporter (DAT) (AID 2283369).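 Also: active compounds lower bound radioligand signal relative to DMSO.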 In short, it runs like this: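 Primary pass: duplicate wells at 25 uM, threshold e.g. 30% inhibition. Follow-up: singleton concentration-response, highest 50 uM. Radioligand binding on guinea pig striatal membranes, 2 h, filtration scintillation detection.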

In assay [4] the target is Peroxisome proliferator-activated receptor gamma (Homo sapiens) (UniProt P37231). In words: NVS_NR_hPPARg: NovaScreen (NVS) Nuclear Receptor Binding Assay for human Peroxisome Proliferator-activated Receptor gamma (PPARg) (AID 2283370). In short, it runs like this:
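Extracted receptor protein, cell-free; compound incubated 2 h then fluorescence polarization read. Baseline: DMSO. Actives from 25 uM duplicate screen re-run across concentrations.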

For assay [5], the target named is human Dopamine Transporter (DAT), SLC6A3 (gene 6531) (UniProt Q01959). In words: NVS_TR_hDAT: NovaScreen (NVS) Transporter Assay for human Dopamine Transporter (DAT) (AID 2283374).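 Also: activity means loss of bound radioligand signal relative to DMSO.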 In short, it runs like this:
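Cell-free radioligand displacement binding at human DAT, 1 h after dosing, with filtration and scintillation counting. Primary screen in duplicate at 25 uM, actives then in concentration series. Loss of bound signal versus DMSO scored.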

In assay [6] the target is mouse Estrogen Receptor alpha (Era), Esr1 (gene 13982) (UniProt P19785). In words: NVS_NR_mERa: NovaScreen (NVS) Nuclear Receptor Binding Assay for mouse Estrogen Receptor alpha (Era) (AID 2283378).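 Also: hit means loss of bound radioligand signal relative to DMSO.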 The essentials:
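Measurements come from scintillation counting after filtration, taken 18 hours after chemicals were added to a cell-free mouse Era preparation with radioligand. Screening was duplicate at 25 uM, with concurrent positive and negative controls and confirmatory concentration series for actives.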

The target of assay [7] is Agonist Androgen Response Element (ARE), AR (gene 367) (UniProt P10275). The assay can be described thus: OT_AR_ARELUC_AG_1440: Odyssey Thera (OT) 24-hour CHO-K1 Luciferase Assay for Agonist Androgen Response Element (ARE) (AID 2283379). In short, it runs like this: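 CHO-K1 cells carrying an ARE-driven luciferase reporter were exposed to compounds for 24 h. Luminescence was then read after adding a D-luciferin/ATP mix, and activity was scored as a gain in signal over DMSO vehicle.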
Chain of Agonist Androgen Response Element (ARE), AR (gene 367) (P10275 whole entry, looked up): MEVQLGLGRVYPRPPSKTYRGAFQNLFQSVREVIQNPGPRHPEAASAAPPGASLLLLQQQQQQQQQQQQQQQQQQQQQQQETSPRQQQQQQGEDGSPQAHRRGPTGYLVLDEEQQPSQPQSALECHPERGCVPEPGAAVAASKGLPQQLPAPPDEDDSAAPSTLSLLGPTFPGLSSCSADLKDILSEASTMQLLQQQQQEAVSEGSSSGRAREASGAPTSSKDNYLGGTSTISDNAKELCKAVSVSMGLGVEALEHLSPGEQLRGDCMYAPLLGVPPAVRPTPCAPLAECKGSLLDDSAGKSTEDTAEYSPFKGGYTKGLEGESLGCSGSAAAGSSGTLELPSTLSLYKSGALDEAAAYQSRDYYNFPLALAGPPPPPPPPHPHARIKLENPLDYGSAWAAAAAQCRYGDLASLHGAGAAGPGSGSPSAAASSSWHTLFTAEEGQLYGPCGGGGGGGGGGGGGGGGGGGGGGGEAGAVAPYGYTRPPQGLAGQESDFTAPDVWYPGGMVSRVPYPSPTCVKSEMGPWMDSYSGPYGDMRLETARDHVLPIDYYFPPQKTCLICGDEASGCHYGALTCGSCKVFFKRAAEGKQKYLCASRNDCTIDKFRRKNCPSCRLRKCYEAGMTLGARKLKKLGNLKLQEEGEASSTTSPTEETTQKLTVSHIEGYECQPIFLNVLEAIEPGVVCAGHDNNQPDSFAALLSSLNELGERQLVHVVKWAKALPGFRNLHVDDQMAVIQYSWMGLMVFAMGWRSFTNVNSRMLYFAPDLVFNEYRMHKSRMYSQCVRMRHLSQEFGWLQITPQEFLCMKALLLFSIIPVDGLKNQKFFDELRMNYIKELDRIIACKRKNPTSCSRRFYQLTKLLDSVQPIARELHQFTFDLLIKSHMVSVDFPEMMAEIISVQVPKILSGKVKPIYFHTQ

Assay [8] concerns the target Bile acid receptor (Homo sapiens) (UniProt Q96RI1). The assay can be described thus: OT_FXR_FXRSRC1_0480: Odyssey Thera (OT) 8-hour HEK293T Protein-Complementation Assay for Farnesoid X receptor/SRC-1 Co-activator (AID 2283383). In short, it runs like this: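 Human kidney HEK293T cells carried FXR/SRC-1 fragment-complementation constructs. Compounds were added and incubated 8 h. Reporter reassembly upon receptor–co-activator interaction was then quantified by fluorescence, with curves fitted in the positive direction relative to DMSO.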

The target is the same in assay [9]. The assay can be described thus: OT_FXR_FXRSRC1_1440: Odyssey Thera (OT) 24-hour HEK293T Protein-Complementation Assay for Farnesoid X receptor/SRC-1 Co-activator (AID 2283384). In short, it runs like this:
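Compounds are applied to human kidney HEK293T cells expressing bait and prey fused to reporter protein fragments; after 24 h, reconstituted reporter fluorescence is measured. Activity is fitted as signal gain over DMSO.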

In assay [10] the target is Retinoic acid receptor RXR-alpha (Homo sapiens) (UniProt P19793). The assay can be described thus: OT_NURR1_NURR1RXRa_0480: Odyssey Thera (OT) 8-hour HEK293T Protein Complementation Assay for Nurr1/retinoid X receptor (RXR) (AID 2283385). In short, it runs like this: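 8 h compound exposure, HEK293T; Nurr1/RXRα fragment complementation; fluorescence intensity; positive fitting direction vs DMSO baseline.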
Chain of Retinoic acid receptor RXR-alpha (Homo sapiens) (P19793 whole entry, looked up, the tested form may be a part): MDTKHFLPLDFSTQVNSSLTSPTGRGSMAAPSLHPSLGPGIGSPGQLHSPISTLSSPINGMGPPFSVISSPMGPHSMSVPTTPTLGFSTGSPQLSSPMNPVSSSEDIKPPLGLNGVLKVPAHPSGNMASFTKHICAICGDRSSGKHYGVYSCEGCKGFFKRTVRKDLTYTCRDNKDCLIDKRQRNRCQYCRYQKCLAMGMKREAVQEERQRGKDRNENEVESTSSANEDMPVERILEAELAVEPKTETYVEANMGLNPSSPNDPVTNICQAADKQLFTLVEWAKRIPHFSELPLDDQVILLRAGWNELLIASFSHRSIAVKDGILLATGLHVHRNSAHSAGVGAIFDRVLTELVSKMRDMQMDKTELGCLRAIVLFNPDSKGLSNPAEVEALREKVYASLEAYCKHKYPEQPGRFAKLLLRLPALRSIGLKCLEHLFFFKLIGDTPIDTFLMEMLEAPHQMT

Assay [11] addresses Estrogen receptor beta (Homo sapiens) (UniProt Q92731). The assay can be described thus: OT_ER_ERbERb_1440: Odyssey Thera (OT) 24-hour HEK293T Protein-Complementation Assay for Estrogen Receptor-beta/-beta Homodimer (AID 2283380).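 Also: scored as signal increase over DMSO baseline for both agonists and antagonists.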 In short, it runs like this: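 HEK293T cells stably expressing ER beta LBD (aa 310-547) homodimer fragment-complementation reporter, dosed 24 h. Cells formaldehyde-fixed, Draq5-stained; gain in nuclear (agonist) or nuclear plus cytoplasmic (antagonist) fluorescence versus DMSO read by laser scanning cytometry.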

The target in assay [12] is Estrogen receptor (Homo sapiens) (UniProt P03372). The assay can be described thus: OT_ERa_GFPERaERE_0480: Odyssey Thera (OT) 8-hour HeLa Transcription Induction Assay for Estrogen Receptor (AID 2283381; active = hit-call score of the fitted dose curve at least 0.9, where 1 is the maximum; inactive = score below 0.9). The essentials:
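Fluorescent reporter signal, imaged by microscopy and scored with image-analysis algorithms, was taken 8 h after chemical dosing of HeLa cells; activity was fitted upward relative to DMSO.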

For assay [13] the target is unchanged. In words: OT_ERa_GFPERaERE_0120: Odyssey Thera (OT) 2-hour HeLa Transcription Induction Assay for Estrogen Receptor (AID 2283382). The essentials:
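HeLa, 384-well, 2 h chemical exposure; GFP reporter induction (ERE), fluorescence microscopy; high content image analysis; positive fitting direction vs DMSO.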

Chain of Estrogen receptor (Homo sapiens) (P03372 whole entry, looked up): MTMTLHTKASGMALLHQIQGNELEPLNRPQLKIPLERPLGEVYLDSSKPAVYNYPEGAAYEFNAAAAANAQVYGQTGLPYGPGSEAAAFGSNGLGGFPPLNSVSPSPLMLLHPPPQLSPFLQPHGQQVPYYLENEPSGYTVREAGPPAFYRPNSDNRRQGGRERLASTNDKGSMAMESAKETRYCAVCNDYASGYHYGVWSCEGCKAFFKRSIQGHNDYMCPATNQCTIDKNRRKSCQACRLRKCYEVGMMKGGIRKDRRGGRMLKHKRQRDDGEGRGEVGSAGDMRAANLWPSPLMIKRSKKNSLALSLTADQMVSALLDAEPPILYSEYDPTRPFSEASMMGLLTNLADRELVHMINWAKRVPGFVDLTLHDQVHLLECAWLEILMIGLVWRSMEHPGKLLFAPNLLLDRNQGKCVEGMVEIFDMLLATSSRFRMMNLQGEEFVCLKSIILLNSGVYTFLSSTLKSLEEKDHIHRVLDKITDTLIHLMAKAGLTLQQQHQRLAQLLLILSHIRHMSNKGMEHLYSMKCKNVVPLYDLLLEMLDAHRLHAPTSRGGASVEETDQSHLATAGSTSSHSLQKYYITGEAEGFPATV
Chain of Bile acid receptor (Homo sapiens) (Q96RI1 whole entry, looked up, the tested form may be a part): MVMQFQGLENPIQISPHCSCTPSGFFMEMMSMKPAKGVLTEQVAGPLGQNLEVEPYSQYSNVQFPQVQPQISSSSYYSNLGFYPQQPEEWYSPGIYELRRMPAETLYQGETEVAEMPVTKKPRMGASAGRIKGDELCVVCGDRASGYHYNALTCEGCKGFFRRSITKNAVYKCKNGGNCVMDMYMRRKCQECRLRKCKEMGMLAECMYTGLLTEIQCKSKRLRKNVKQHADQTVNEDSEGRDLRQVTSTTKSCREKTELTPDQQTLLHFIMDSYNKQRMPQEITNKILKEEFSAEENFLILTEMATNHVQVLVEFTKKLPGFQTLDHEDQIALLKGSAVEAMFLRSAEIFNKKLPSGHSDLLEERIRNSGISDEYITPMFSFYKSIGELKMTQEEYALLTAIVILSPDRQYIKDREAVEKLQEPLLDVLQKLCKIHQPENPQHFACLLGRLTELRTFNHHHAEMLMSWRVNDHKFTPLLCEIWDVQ
Chain of mouse Estrogen Receptor alpha (Era), Esr1 (gene 13982) (P19785 whole entry, looked up): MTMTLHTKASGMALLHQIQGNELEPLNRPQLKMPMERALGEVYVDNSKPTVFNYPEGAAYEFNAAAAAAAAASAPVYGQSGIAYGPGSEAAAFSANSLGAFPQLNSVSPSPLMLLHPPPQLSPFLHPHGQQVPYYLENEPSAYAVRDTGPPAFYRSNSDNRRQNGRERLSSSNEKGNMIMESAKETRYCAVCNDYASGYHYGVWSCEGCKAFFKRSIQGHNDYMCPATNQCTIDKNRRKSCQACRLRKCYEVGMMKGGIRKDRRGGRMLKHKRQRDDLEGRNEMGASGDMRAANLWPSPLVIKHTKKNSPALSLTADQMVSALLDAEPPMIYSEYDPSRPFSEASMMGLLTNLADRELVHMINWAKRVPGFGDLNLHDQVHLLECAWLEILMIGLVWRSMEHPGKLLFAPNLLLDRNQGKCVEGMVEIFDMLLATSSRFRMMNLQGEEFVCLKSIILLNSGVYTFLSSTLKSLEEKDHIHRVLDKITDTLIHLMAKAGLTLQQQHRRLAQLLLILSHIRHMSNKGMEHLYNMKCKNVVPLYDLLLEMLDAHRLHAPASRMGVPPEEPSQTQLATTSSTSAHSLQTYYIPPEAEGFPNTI
Chain of Estrogen receptor beta (Homo sapiens) (Q92731 whole entry, looked up, the tested form may be a part): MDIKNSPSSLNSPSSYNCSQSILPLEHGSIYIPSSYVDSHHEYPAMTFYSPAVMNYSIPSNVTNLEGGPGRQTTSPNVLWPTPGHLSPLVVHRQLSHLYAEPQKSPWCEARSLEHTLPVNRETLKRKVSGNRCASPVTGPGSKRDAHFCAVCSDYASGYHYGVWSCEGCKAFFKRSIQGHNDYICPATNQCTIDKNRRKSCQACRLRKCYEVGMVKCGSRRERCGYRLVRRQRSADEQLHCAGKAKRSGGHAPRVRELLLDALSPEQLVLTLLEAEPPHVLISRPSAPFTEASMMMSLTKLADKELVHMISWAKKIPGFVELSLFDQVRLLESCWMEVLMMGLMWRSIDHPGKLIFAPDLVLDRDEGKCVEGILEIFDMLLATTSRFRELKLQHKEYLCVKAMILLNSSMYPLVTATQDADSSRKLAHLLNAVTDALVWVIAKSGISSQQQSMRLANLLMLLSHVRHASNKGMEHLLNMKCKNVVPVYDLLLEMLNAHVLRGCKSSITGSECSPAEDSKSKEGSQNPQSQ
Chain of Peroxisome proliferator-activated receptor gamma (Homo sapiens) (P37231 whole entry, looked up): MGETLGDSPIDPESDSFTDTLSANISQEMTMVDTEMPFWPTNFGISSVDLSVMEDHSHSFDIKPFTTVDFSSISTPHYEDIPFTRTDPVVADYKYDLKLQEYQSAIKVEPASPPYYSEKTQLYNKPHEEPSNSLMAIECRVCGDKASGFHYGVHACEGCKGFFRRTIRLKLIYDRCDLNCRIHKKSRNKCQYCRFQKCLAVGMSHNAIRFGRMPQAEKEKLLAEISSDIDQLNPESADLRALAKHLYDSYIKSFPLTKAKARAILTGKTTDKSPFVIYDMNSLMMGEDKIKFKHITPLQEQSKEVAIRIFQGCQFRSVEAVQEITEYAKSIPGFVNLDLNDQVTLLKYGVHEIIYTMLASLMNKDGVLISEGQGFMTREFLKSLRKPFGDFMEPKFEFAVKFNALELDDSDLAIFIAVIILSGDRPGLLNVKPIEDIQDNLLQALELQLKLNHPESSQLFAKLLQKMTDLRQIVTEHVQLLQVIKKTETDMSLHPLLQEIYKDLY
Chain of Nuclear receptor subfamily 1 group I member 2 (Homo sapiens) (O75469 whole entry, looked up): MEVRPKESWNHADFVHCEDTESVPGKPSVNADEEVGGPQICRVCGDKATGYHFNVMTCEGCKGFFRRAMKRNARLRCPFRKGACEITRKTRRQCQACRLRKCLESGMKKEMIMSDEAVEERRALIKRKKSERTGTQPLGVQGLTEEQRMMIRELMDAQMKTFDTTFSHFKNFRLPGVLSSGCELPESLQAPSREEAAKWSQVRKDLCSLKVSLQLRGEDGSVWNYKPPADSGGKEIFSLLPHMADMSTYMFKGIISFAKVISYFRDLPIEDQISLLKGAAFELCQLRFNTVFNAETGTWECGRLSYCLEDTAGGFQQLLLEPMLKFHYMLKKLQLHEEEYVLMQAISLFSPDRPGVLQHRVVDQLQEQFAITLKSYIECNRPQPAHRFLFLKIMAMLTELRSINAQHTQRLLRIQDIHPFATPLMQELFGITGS

As to `CC[C@H](c1ccc(O)cc1)[C@@H](CC)c1ccc(O)cc1`, the call in [1], in assay [2], in assay [4], in [6], in assay [7] and in assay [8] was inactive. For the same compound, the result in [9] and in assay [10] was inactive. The AC50 in assay [3] is 3.27 µM (active); in assay [4] it was 6.81 µM (active); in [5], 0.461 µM (active); in assay [6] it was 1.52 nM (active) and 2.29 nM (active) and 4.85 nM (active); in assay [8], 50 µM (active) and 65.7 µM (active); in assay [9], 24.5 µM (active) and 31.9 µM (active).

For the compound `Cc1cc(CCN2CCN(c3nsc4ccccc34)CC2)cc2c1NC(=O)CC2(C)C`, the result in assay [4], in assay [7], in assay [11] and in assay [9] was inactive. Also, the figures for the AC50 in assay [12] and in [13] were 16.1 µM (active) and 15.3 µM (active), respectively.

`CC(C)(C)c1cc(C(C)(C)C)c(O)c(C(C)(C)C)c1`: the result in [4], in assay [12] and in assay [13] was inactive. Besides, the AC50 is 66.3 µM (active) in assay [11]; 81.1 µM (active) in assay [8]; 92.6 µM (active) in assay [9]; 84.3 µM (active) and 77.2 µM (active) in assay [10].

On to `O=C(OCCOCCOC(=O)c1ccccc1)c1ccccc1`, for which the compound was classed as inactive in [12], in assay [13], in [8], in assay [9] and in assay [10].

As for `COCC(C)O` (stereo not given), the AC50 in [6] was 11.5 µM (active). The call in assay [12] and in assay [13] was inactive.

As for `CCCCCCCCCCCCN1CCCC1=O`, the compound was called inactive in assay [6], in assay [11], in assay [12] and in assay [13]. Besides, the half-maximal activity concentration (AC50) in [8] was 11.6 µM (active); in [9] it was 11.2 µM (active); in assay [10], 12.4 µM (active).

Regarding `CCOC(=O)CC(O)(CC(=O)OCC)C(=O)OCC`, the compound was called inactive in [4], in assay [11], in assay [12] and in assay [13].

As for `CCCCCCC(=O)O`, the compound was called inactive in assay [11], in assay [13], in [8], in [9] and in [10].

Take `CCc1nn(C2CCCCC2)c2cc(C3(C#N)CCC(C(=O)O)CC3)ccc12` (stereo not given): the compound was classed as inactive in assay [4], in assay [6], in assay [11], in assay [12], in assay [13] and in [10]. Also, the AC50 in assay [8] is 23.6 µM (active); in [9] it was 41.3 µM (active); in assay [10], 76.9 µM (active).

Consider `CCCCC(CC)COC(=O)CCCCC(=O)OCc1ccccc1` (stereo not given), for which the result in assay [4], in assay [11], in assay [12], in assay [13], in [9] and in assay [10] was inactive.

As to `CC(=O)CC(C)(C)O`, the compound was called inactive in [7], in assay [11], in assay [12], in [13], in assay [8] and in [9].

Turning to `CC(C)(C)c1cccc(C(C)(C)C)c1O`, the result in assay [12], in assay [13] and in [10] was inactive. The AC50 in assay [8] was 78.7 µM (active); in assay [10] it was 79.8 µM (active).

Turning to `CC(O)C(=O)O` (stereo not given), the result in [12], in assay [13], in assay [8] and in [9] was inactive.

Regarding `Cc1ccc(S(=O)(=O)O)c(C)c1`, in assay [12], the half-maximal activity concentration (AC50) was 24 µM (active) and the call was inactive. Moreover, the result in assay [13] was inactive.

On to `CCCCOCCO`, for which the call in assay [12], in [13], in [8], in assay [9] and in assay [10] was inactive.

For `OCCC(F)(F)C(F)(F)C(F)(F)C(F)(F)C(F)(F)C(F)(F)C(F)(F)C(F)(F)F`, the compound was called inactive in assay [6], in [11], in assay [12] and in [10]. Also, the AC50 was 21.8 µM (active) in assay [7] and 3.54 µM (active) in assay [13].

As a reminder, the AC50 is the concentration giving half of the maximal activity seen.
